Assay results: the supplement of paper PMC9177965

tested on: HT29 sg-Ctrl (RNF43 wildtype); assay: cell viability activity relative to DMSO (negative = inhibition); higher = more viable cells (less growth inhibition); conditions: 5 µM; 96 h
Procedure: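 Broad Repurposing Library primary screen at a single dose of 5 uM. HT29 sg-Ctrl and HT29 RNF43 G659fs CRISPR-edited isogenic cells were seeded at 2500 cells/well in 384-well plates in duplicate and treated for 96 h. Viability was read by CellTiter-Glo and reported as % activity relative to DMSO, with MG132 as the positive control (negative = growth inhibition).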

Row | Compound | cell viability activity [%]
1 | CC(C)C[C@@H](C=O)NC(=O)[C@H](CC(C)C)NC(=O)[C@H](CC(C)C)NC(=O)OCc1ccccc1 | -96.2
2 | CCN(CC)C(=S)SSC(=S)N(CC)CC | -43.6
3 | CCCCCCCCCc1ccc(OCCOCCOCCOCCOCCOCCOCCOCCOCCO)cc1 | -22.3
4 | Cc1c(C(=O)N2CCOc3ccc(-c4ccc(N)nc4)cc3C2)ccc(S(C)(=O)=O)c1F | -32.1
5 | NC(=O)Nc1cc(-c2cccc(F)c2)sc1C(=O)N[C@H]1CCCNC1 | -32.6
6 | COc1cc(F)c(F)c(Nc2ccc(I)cc2F)c1NS(=O)(=O)C1(C[C@H](O)CO)CC1 | -78.3
7 | CC[C@@H]1C(=O)N(C)c2cnc(Nc3ccc(C(=O)NC4CCN(C)CC4)cc3OC)nc2N1C1CCCC1 | -90.4
8 | CCCCc1oc2ccccc2c1C(=O)c1cc(I)c(OCCN(CC)CC)c(I)c1 | -98.9
9 | COc1cc(N2CCC(N3CCN(C)CC3)CC2)ccc1Nc1ncc(Cl)c(Nc2ccccc2S(=O)(=O)C(C)C)n1 | -66.5
10 | CC(CN1c2ccccc2Sc2ccccc21)N(C)C (configuration not stated) | -3.76
11 | COc1cc(N2CCC(N3CCN(C)CC3)CC2)ccc1Nc1ncc(Cl)c(Nc2ccccc2P(C)(C)=O)n1 | -81
12 | CN1CCC(CNc2ccc3ncc(-c4cccc(OC(F)(F)F)c4)n3n2)CC1 | -52.2
13 | Nc1ccc(-c2cccc3c(=O)cc(N4CCOCC4)oc23)cc1 | -76.6
14 | CO[C@H]1C(=O)[C@]2(C)[C@@H](OC)C[C@H]3OC[C@@]3(OC(C)=O)[C@H]2[C@H](OC(=O)c2ccccc2)[C@]2(O)C[C@H](OC(=O)[C@H](O)[C@@H](NC(=O)OC(C)(C)C)c3ccccc3)C(C)=C1C2(C)C | -50.5
15 | OC1(c2ccc(Cl)c(C(F)(F)F)c2)CCN(CCCC(c2ccc(F)cc2)c2ccc(F)cc2)CC1 | -60.6
16 | CC[C@@H](C(=O)[C@@H](C)[C@@H](O)[C@H](C)CCc1ccc(C)c(O)c1C(=O)O)[C@H]1O[C@](CC)([C@H]2CC[C@](O)(CC)[C@H](C)O2)C[C@@H]1C | -42.9
17 | COc1cccc2cc(-c3nc([C@H]4CC[C@H](C(=O)O)CC4)n4ncnc(N)c34)[nH]c12 | -27.5
18 | COc1ncc(-c2ccc3nccc(-c4ccnnc4)c3c2)cc1NS(=O)(=O)c1ccc(F)cc1F | -89.3
19 | COC(=O)[C@H]1[C@H]2C[C@@H]3c4[nH]c5cc(OC)ccc5c4CCN3C[C@H]2C[C@@H](OC(=O)c2cc(OC)c(OC)c(OC)c2)[C@@H]1OC | -40.7

Row | Compound | cell viability activity [%]
20 | Cc1cc(N2CCOCC2)cc2[nH]c(-c3c(NC[C@@H](O)c4cccc(Cl)c4)cc[nH]c3=O)nc12 | -50.5
21 | CC(C)C[C@H](NC(=O)CNC(=O)c1cc(Cl)ccc1Cl)B(O)O | -89.7
22 | O=C(c1c(F)ccc(NS(=O)(=O)N2CC[C@@H](F)C2)c1F)c1c[nH]c2ncc(-c3cnc(C4CC4)nc3)cc12 | -69
23 | O=C(NO)c1cnc(N2CCN(S(=O)(=O)c3ccc4ccccc4c3)CC2)nc1 | -48.5
24 | O=C(Nc1cc(C(F)(F)F)cc(C(F)(F)F)c1)c1cc(Cl)ccc1O | -90.9
25 | CN1CCN(Cc2ccc(Nc3ncc(Cl)c(Nc4ccccc4S(=O)(=O)N(C)C)n3)cc2)CC1 | -96.1
26 | Nc1ccccc1NC(=O)c1ccc(CNC(=O)OCc2cccnc2)cc1 | -77.2
27 | CCCCc1oc2ccc(NS(C)(=O)=O)cc2c1C(=O)c1ccc(OCCCN(CCCC)CCCC)cc1 | -91.7
28 | CC(=O)OC1CC2CCC1(C)C2(C)C (configuration not stated) | -26.5
29 | Cc1cc(I)ccc1Nc1c(C(=O)NOCC2CC2)cc(F)c(F)c1F | -71.6
30 | COc1cc(N2CCC(N3CCN(C)CC3)CC2)ccc1Nc1ncnc(Nc2ccccc2S(=O)(=O)C(C)C)n1 | -27.7
31 | CNC(=O)Nc1ccc(-c2nc(N3CC4CCC(C3)O4)c3cnn(C4CCC5(CC4)OCCO5)c3n2)cc1 | -19.4
32 | COC(=O)Nc1ccc(-c2nc(N3CCOCC3)c3cnn(C4CCN(Cc5cccnc5)CC4)c3n2)cc1 | -48.1
33 | Nc1nc(Nc2ccc3c(c2)CCC(N2CCCC2)CC3)nn1-c1cc2c(nn1)-c1ccccc1CCC2 (configuration not stated) | -31.9
34 | N#Cc1ccc(Cn2cncc2CN2CCN(c3cccc(Cl)c3)C(=O)C2)cc1 | -43.4
35 | CCCCCCCC[N+](C)(C)Cc1ccccc1 | -16.8
36 | Nc1ncnc2c1nc(Br)n2[C@@H]1O[C@@H]2COP(=O)(O)O[C@H]2[C@H]1O | -6.53
37 | O=C1NCN(c2ccccc2)C12CCN(CCCC(c1ccc(F)cc1)c1ccc(F)cc1)CC2 | -69.5
